CHT allo act – human CHT allosteric activation | B-score at 10 µM | hit rate 0.49% among 310,000 | AID 488977 | Q9GZV3 | CHT-expressing cells, membrane potential dye, choline EC20; stronger effect = higher value; LV-AA mutant CHT in HEK293 cells;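 active = initial fluorescence not abnormally high and integrated response B-score, plate-corrected, over 3 SD above library mean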
CHT inh – inhibits the human high affinity choline transporter; Q9GZV3; CHT-expressing cells, membrane potential dye, choline response; stronger effect = lower value; B-score at 10 µM; hit rate 0.86% among 310,000; AID 488975;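 active = B-score over 3 SD under the library average, and starting fluorescence ratio not unusually high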;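 note: choline stimulus applied at its EC90 after an EC20 pre-addition; B-score computed on integrated fluorescence ratio after choline addition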
PKA-R1A act – activates the PKA-R1A holoenzyme complex. P00514+P68181. PKA-R1A dissociation, Cy5-IP20 fluorescence polarization; scaled: DMSO 0%, 113 µM cGMP 100%. activation, % at 11.4 µM. hit rate 0.083% among 340,000. AID 504707;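 active = percent activation above the mean of all tested compounds plus 3 SD, cut at about 19% in these data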;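 note: higher means more PKAc released from R1A so a rise in polarization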
TMEM16A act – mouse TMEM16A channel activation, primary screen; Q8BHY3; HEK293 TMEM16A/YFP-H148Q/I152L, iodide quench fluorescence; stronger effect = lower value; B-score at 10 µM; hit rate 0.3% among 340,000; AID 623877;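 active = fluorescence-ratio B-score plate-corrected deviation score at least 3 library SD below zero, with starting fluorescence score within 5 deviations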;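 note: channel opened by trigger with iodide after compound preincubation; score built on the fluorescence ratio of max minus min over baseline; more negative score means more quench and so TMEM16A activation or potentiation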
PKA-R2B activ – activates the human PKA-R2B holoenzyme complex; PKA-R2B holoenzyme dissociation, Cy5-IP20 fluorescence polarization; R2B truncated from residue 108, S112A mutant; 0% DMSO only, 100% 113 µM cGMP; activation, % at 11.4 µM; hit rate 0.079% among 340,000;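 active = activation above a cutoff set at the mean over all compounds plus 3 SD, cut at about 18% in these data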;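 note: higher means more holoenzyme dissociation and a rise in polarization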
Target sequence (P31323 whole entry, looked up, other chains not shown, the tested form may be a part): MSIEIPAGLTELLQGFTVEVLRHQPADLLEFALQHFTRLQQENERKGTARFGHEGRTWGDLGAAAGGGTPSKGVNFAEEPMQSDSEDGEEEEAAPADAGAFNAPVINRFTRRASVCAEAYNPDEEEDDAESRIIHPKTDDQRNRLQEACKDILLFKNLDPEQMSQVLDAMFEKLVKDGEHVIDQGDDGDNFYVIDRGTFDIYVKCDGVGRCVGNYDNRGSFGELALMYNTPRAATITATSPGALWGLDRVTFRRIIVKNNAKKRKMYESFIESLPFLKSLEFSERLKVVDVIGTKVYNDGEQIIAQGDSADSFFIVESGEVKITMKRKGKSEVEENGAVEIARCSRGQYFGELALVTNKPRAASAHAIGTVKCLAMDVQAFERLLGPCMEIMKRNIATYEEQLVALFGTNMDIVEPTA
TMEM16A inh – blocks the mouse calcium-activated chloride channel TMEM16A | normalized B-score (activity score, 25-100; higher = stronger inhibition) at 10 µM | AID 588511 | HEK293 TMEM16A/YFP iodide influx fluorescence, ionomycin | Q8BHY3 | hit rate 1.2% among 310,000;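 active = ratio plate-corrected score three or more library SD toward inhibition, starting fluorescence score within five deviations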;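 note: score derived from kinetic fluorescence span divided by baseline fluorescence per well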
CHT inh conf – human CHT inhibition, confirmatory screen. shares compounds with CHT inh. CHT-expressing cells, choline membrane potential dye; LV-to-AA substituted CHT, HEK293 cells. CHT activity remaining % of control (stronger effect = lower value), % at 10 µM. hit rate 70% among 2,400;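 active = choline transporter activity left, mean of duplicates at 10 µM, below buffer-only control mean minus 3 SD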;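 note: depolarization triggered by choline at its EC90 following an EC20 pre-addition; 0% = hemicholinium-3 full block and 100% = buffer-only control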
HEK293 CHT ctr – counter-screen for CHT inhibitors: effect in parental HEK293 cells. shares compounds with CHT inh. membrane potential dye, choline response; active = decrease or increase beyond buffer ±3SD. membrane potential ratio readout (active if shifted either direction beyond buffer ±3SD; no single direction) at 10 µM. hit rate 4% among 2,400. AID 493222;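 note: parental cells lack the transporter so any hit is non-specific; ratio is peak minus trough fluorescence over baseline after EC90 choline challenge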
Active calls of the source: *; i = inactive; · = no result given. In the library only some 2.5% were active in any assay of this set; here they are far more common.

SMILES | CHT allo act | CHT inh | PKA-R1A act | TMEM16A act | PKA-R2B activ | TMEM16A inh | CHT inh conf | HEK293 CHT ctr
CCc1c(C)nc2ncnn2c1NCCc1ccc(Cl)cc1 | i | -5.2* | -3 | i | -7 | i | 63%* | i
CCC1CCCCN1S(=O)(=O)c1ccc(NC(=O)c2nc(S(C)(=O)=O)ncc2Cl)cc1 (centres undefined) | i | -6.4* | -7 | i | -8 | i | 12%* | i
Cc1ccc(S(=O)(=O)N2[C@@H](c3ccccc3)C(C(=O)O)=CC[C@H]2c2cccc(Cl)c2)cc1 | i | i | 5 | i | 3 | i | · | ·
O=C(Nc1ccccc1Cl)C1CCCN(c2ncnc3c2nc2n3CCCCC2)C1 (centres undefined) | i | -5.2* | 4 | i | -1 | i | 26%* | i
CCC(Oc1ccccc1)C(=O)Nc1ccc(S(=O)(=O)NCC2CCCO2)cc1 (centres undefined) | i | -8.7* | 11 | i | -1 | i | 40%* | i
O=C(O)c1cc2ccccc2c(N=Nc2cccnc2)c1O | i | i | -6 | i | 3 | i | · | ·
COc1ccc2[nH]c(=O)c(CN(Cc3cccs3)C(=S)Nc3ccccc3)cc2c1 | i | -5.3* | · | · | · | i | i | i
COC(=O)C(C)Oc1ccc2c3c(c(=O)oc2c1)CCCCC3 (centres undefined) | i | -5.2* | 4 | i | -4 | i | i | i
NC(=O)c1nsc(C(=O)N(Cc2ccc(F)cc2)C(C(=O)NC2CCCC2)c2ccco2)c1N (centres undefined) | i | -7.9* | -7 | i | 0 | i | i | i
COc1ccc(S(=O)(=O)N2CCCCC2)cc1NC(=O)COC(=O)c1ccco1 | · | · | -20 | i | 11 | · | · | ·
COc1ccc(N2C(=O)CC(N(Cc3ccco3)C(=O)CCC(=O)O)C2=O)cc1 (centres undefined) | i | -6.4* | 5 | i | -3 | i | i | i
CCN(CC)CCn1c(=N)n(CCOc2ccccc2)c2ccccc21 | i | i | -5 | i | 3 | i | · | ·
CCC(C)Nc1c([N+](=O)[O-])cc(C)cc1[N+](=O)[O-] (centres undefined) | i | i | 6 | i | -2 | i | · | ·
O=C(COc1ccccc1)N1CCN(C(=O)COc2ccccc2)CC1 | i | i | -10 | i | 0 | i | · | ·
COc1ccccc1CN1[C@@H](CC(C)=O)c2cc(C(F)(F)F)ccc2S1(=O)=O | i | i | 4 | i | 13 | i | · | ·
C/C(=N\N)c1c(-c2ccccc2)c2cc(C)ccc2[nH]c1=O | i | i | 2 | i | -3 | i | · | ·
c1ccc(CCN2CCN(c3ncnc4c3cnn4-c3ccccc3)CC2)cc1 | i | -5.3* | -3 | i | -18 | i | 34%* | i
O=C(O)CC/C(=N\Nc1ccccc1[N+](=O)[O-])c1cccs1 | i | -5.7* | -1 | i | 1 | i | 48%* | 2.9*
CC(C)(C)C(=O)NC(=S)NNC(=O)C(c1ccccc1)c1ccccc1 | i | -6.6* | -8 | i | -4 | 100* | 36%* | i
CCOC(=O)c1ccccc1Oc1c(F)c(F)nc(NCCO)c1F | i | -5.5* | 0 | i | 4 | i | 55%* | i

Screens deposited in PubChem BioAssay by several laboratories.
